Assay outcomes as filed in PubChem.
Compounds with a hit are over-represented: about 6.2% of the library has one in this group of screens.
NTR1 ag – NTR1 (human) agonism; P30989; NTR1-U2OS beta-arrestin-GFP spot imaging, agonist mode; activation, % at 20 µM; hit rate 0.17% among 330,000; AID 493036;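 active = activation at or above 40% of the spot to cytoplasm intensity ratio, with at least 20 cells analyzed; inconclusive = wells under 20 cells, flagged as cytotoxic or low count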;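 also: 0% = DMSO without peptide and 100% = 100 nM NTR1 peptide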
Mot1-301 SUMO – SUMOylation pathway inhibition by Mot1-301 growth rescue. hit rate 1% among 320,000. growth rescue, % at 18.8 µM. S. cerevisiae Mot1-301 growth rescue, ATP luminescence, 38.5C; percent above DMSO median, 100 means doubled. AID 2716;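 active = every valid replicate shows activation above 250% relative to neutral control wells; inactive = the rest, any valid replicate at or below 250%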;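 also: OY570 slx delta 5 strain wells were the positive control but not used for scaling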
AI-2 QS modul – Vibrio harveyi AI-2 quorum sensing modulation; Vibrio harveyi JMH597 AI-2 luminescence/OD600 ratio, 9 h; stronger effect = lower value; strain lacks LuxN and CqsS sensors; 0 = neutral-control median; activity change, % at 7.5 µM; hit rate 0.4% among 300,000; AID 2094; in the data active = activity change below about -75%, passing the limit was not always enough; inconclusive = no clear call, values can overlap the other calls;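 also: luminescence divided by OD600 gain over 9 h not by final OD600 alone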
AHR act – human AHR activation; P35869; AHR-responsive luciferase reporter cells, luminescence; activation, % at 5 µM; hit rate 2.5% among 320,000; AID 2796; in the data active = activation above about 47%;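 also: 0% = vehicle wells and 100% = reference agonist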
Target sequence (P35869 whole entry, looked up): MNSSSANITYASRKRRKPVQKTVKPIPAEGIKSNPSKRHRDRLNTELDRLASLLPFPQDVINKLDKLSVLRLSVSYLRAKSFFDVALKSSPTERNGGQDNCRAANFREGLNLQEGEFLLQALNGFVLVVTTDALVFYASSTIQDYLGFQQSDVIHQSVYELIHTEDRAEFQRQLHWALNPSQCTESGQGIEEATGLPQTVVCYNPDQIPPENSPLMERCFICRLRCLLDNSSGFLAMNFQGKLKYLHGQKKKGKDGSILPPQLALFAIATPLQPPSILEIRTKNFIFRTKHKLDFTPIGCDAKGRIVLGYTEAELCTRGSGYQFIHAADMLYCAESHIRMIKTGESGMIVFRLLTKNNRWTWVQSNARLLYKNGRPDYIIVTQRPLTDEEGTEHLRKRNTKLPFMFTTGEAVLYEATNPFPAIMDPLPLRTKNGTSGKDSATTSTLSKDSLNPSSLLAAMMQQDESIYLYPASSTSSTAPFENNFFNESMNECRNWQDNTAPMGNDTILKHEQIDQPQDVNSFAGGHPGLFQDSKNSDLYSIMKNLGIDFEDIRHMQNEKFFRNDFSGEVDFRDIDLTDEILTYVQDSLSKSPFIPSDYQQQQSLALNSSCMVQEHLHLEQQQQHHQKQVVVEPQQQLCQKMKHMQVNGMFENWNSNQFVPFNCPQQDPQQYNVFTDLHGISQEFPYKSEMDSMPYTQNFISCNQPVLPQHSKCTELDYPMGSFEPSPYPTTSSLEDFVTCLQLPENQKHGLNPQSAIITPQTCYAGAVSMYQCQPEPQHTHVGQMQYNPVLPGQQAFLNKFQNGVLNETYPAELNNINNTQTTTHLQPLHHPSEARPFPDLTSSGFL
GRIN3A LBD mod – NR3A (human) ligand-binding domain modulation; NR3A LBD differential scanning fluorimetry, Tm shift; 0% = protein alone, 100% = glycine-bound protein; Tm shift relative to glycine control, % at 25 µM; hit rate 2.5% among 340,000;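 active = melting temperature shift of at least 10% of the positive control shift, at one fixed dose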
Cardio protect – protects H9c2 cardiomyocytes from peroxide injury. H2O2 injury protection, ATPLite, 2 h. protection from H2O2 cell death, % at 20 µM. hit rate 0.63% among 360,000. AID 588492;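 active = compounds giving at least 50% protection of heart cells from peroxide-induced death in the single-dose screen, raw or plate-pattern-corrected value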;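 also: 0% = DMSO wells with peroxide and 100% = DMSO wells without peroxide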
* hit, by the source's call; ? = inconclusive; / = no result shown.

SMILES	NTR1 ag	Mot1-301 SUMO	AI-2 QS modul	AHR act	GRIN3A LBD mod	Cardio protect
O=c1cc(-c2ccccc2)nc2cc(-c3ccco3)[nH]n12	0.0	-18.9	17.4	37.5	10.3*	4.0
COc1ccc(NC(=O)c2cc(C3CCCCN3S(=O)(=O)Cc3ccccc3)on2)cn1 (stereo unspecified)	/	/	/	/	/	1.3
S=c1[nH]nc(-c2cccnc2)n1/N=C/c1ccccc1	0.4	-8.5	16.2	3.5	1.7	2.9
CCC(C)NC(=O)c1ccc2nc(-c3ccc(OC)c(OC)c3)c(-c3ccc(OC)c(OC)c3)nc2c1 (stereo unspecified)	2.4	-34.1	30.8	3.1	-3.9	70.8*
CCOC(=O)c1sc(=S)n(C)c1NC(=O)c1ccccc1	3.6	-12.3	15.4	-0.6	15.8*	-1.1
CCOC(=O)C1=CC[C@H]2c3c(c4ccccc4n3C)C(=O)C1N2C(=O)OC(C)(C)C	3.4	26.7	/	1.1	-2.4	-0.8
CCOC(=O)COc1cc(OCC(=O)OCC)c2c3c(c(=O)oc2c1)CCCC3	7.8	-6.9	2.2	/	0.6	63.5*
C=CCn1c(O)c(N=NC(=O)CNC(=O)c2cccs2)c2ccccc21	5.9	-7.7	31.0	61.3*	1.0	-1.6
COc1ccc(C(=O)CCC(=O)Nc2cccnc2)cc1OC	-1.0	-5.5	-15.7	15.7	-0.9	13.8
Cc1ccc(-n2nnc3c(=O)n(Cc4cccc(C)c4)cnc32)cc1	5.0	404.7*	-0.8	2.1	-2.5	-21.6
O=c1c2ccccc2oc2ccccc12	/	/	/	/	/	-1.5
Cc1onc(-c2ccccc2Cl)c1C(=O)NCc1nnnn1-c1ccc(F)cc1	-0.4	-0.1	3.9	4.5	-2.0	-1.9
COc1ccc(NC(=O)Nc2cccc3c2O[C@H](CN(C)C(=O)Nc2ccccc2)[C@@H](C)CN([C@H](C)CO)C3=O)cc1	3.0	-17.3	/	2.7	1.1	3.2
Cc1cccc(Nc2nc(-c3ccccn3)cs2)n1	2.3	214.5	-36.7	39.9	-2.5	-12.9
CCc1nnc(NS(=O)(=O)c2ccc(NC(=O)c3ccccc3)cc2)s1	0.9	10.3	40.6	-2.9	1.8	6.3
O=C(O)CCc1nc2cc(C(F)(F)F)ccc2n(Cc2ccccc2)c1=O	0.3	-5.2	19.1	1.7	-1.5	4.0
O=C(N/N=C/c1ccc(Br)cc1)c1ccc(Br)o1	2.4	79.0	6.7	24.0	19.5*	-18.9
O=C(CSc1ccc(Br)c2cccc(Cl)c12)Nc1ccc(S(=O)(=O)Nc2nccs2)cc1	9.3	6.8	49.1	5.1	13.0*	-12.5
COc1cc2nc(NC(=O)c3ccccc3)sc(=O)c2cc1OC	1.6	/	7.1	/	42.3*	28.2
COC(=O)Nc1ccc2c(c1)N(C(=O)CCCl)c1ccccc1S2	/	-5.9	4.7	/	-4.5	-5.1
Cc1nc2nc(C)c(NS(=O)(=O)c3ccc4c(c3)CCCC4)c(=O)n2[nH]1	1.0	2.1	9.3	1.5	1.2	4.0
NS(=O)(=O)c1ccc(NC(=O)CSc2nnc(-c3ccc(O)cc3)o2)cc1	-0.9	-7.3	42.1	-0.2	26.2*	-6.1
Cc1ccc(NC(=O)CCC(=O)N2CCC(C)CC2)c([N+](=O)[O-])c1	-0.8	0.0	28.7	4.2	1.5	-1.3
CC(=O)NC(CCc1ccc(Cl)c(Cl)c1)c1cccc(O)c(=O)c1 (stereo unspecified)	/	/	/	/	/	61.4*
CNc1ccccc(-c2ccc3ccccc3n2)c1=O	-1.4	/	16.1	49.9*	-5.8	1.8
SMILES	NTR1 ag	Mot1-301 SUMO	AI-2 QS modul	AHR act	GRIN3A LBD mod	Cardio protect
COc1ccc(F)c(CN2CCC(n3nccc3NC(=O)CCCc3ccccc3)CC2)c1	0.3	-9.4	-95.2*	0.8	0.4	5.0
COc1cc(/C=C/C(=O)OCC(=O)Nc2ccccc2Sc2ccc(Cl)cc2)ccc1O	18.3	8.2	50.6	-0.2	15.2*	-2.3
CCSc1nc(O)cc(=O)[nH]1	0.5	2.1	34.5	6.4	2.0	-0.4
CCN1/C(=C/C=C/c2oc3ccc(-c4ccccc4)cc3[n+]2CC)Oc2ccc(-c3ccccc3)cc21	-3.8	339.5*	-1.2	-4.2	60.5*	-33.3
C/C(=N\NC(=O)c1cccc([N+](=O)[O-])c1)c1ccncc1	3.8	3.1	1.0	78.3*	0.7	-3.2
CC(C)Oc1cc(F)ccc1-c1cc(C(=O)NCc2ccccn2)[nH]n1	/	/	/	/	/	2.7
O=c1[nH]nc(Cc2ccccc2)c2ccccc12	1.2	11.5	3.4	2.0	1.2	64.3*
O=c1[nH]c2cc3c(cc2cc1CN(CCCO)Cc1nnnn1Cc1ccc(F)cc1)OCO3	1.7	-12.7	36.9	54.4*	0.3	30.5
O=C(O)c1ccc(N/N=C/c2ccc(-c3ccccc3Cl)o2)cc1	1.4	29.9	-94.8*	3.7	-4.7	-0.8
CCc1ccc(Nc2ncccc2C#N)cc1	-0.4	94.4	3.5	52.1*	-3.5	-6.4
O=C(Nc1ccc(-c2csc(-c3ccccc3)n2)cc1)c1ccccc1	2.2	196.3	14.9	-9.9	13.3*	-17.8
Cc1[nH]nc(Nc2ccc(O)cc2)c1[N+](=O)[O-]	3.4	-15.7	1.9	-3.6	-40.0	8.6
C=CCNc1nc(NCc2ccc(N(C)C)cc2)c2sc(-c3ccccc3)cc2n1	/	/	/	/	/	-8.8
C=CCN1CC(=O)N2C(c3ccccc3)c3[nH]c4ccccc4c3C[C@H]2C1=O (stereo partly specified)	0.8	-10.8	33.3	/	-1.7	5.7
CCCCNCCOCCOc1ccc(Cl)cc1Br	0.3	5.5	5.7	2.1	-7.7	17.7
CCN(CC(=O)Nc1c(F)cccc1F)C(=O)c1ccc(N2C(=O)c3ccccc3C2=O)cc1	-0.7	9.9	-2.3	-1.6	-0.3	3.8
CCCCn1c(SCC(=O)c2ccc(OC)c(OC)c2)nc2cc(S(N)(=O)=O)ccc21	1.1	15.8	30.0	6.8	2.0	4.4
CC(=O)Nc1ccc(C(=O)CN2CCN(c3ccccc3)CC2)cc1	0.4	-8.6	/	-1.1	-1.5	2.0
O=S(=O)(Nc1cccc(S(=O)(=O)N2CCOCC2)c1)c1ccc(Cl)s1	1.1	-2.0	20.2	-1.0	1.4	0.5
Cc1cc(NC(=O)c2ccccc2)n(-c2nc3ccccc3[nH]2)n1	3.3	-17.6	0.7	16.8	-1.1	0.7
CCCCCCN1CCN(C2CN(Cc3ccccc3)S(=O)(=O)C2)CC1 (stereo unspecified)	/	/	/	/	/	-3.8
c1cncc(-c2csc(-c3cccnc3)n2)c1	-0.4	7.4	12.5	-3.0	-1.9	-2.0
COc1ccc(NC(=O)CN(C)C(=O)c2cc(-c3ccc(Cl)cc3)nc3ccccc23)cc1	8.4	12.7	17.2	4.9	13.5*	8.2
O=C(NCCc1c[nH]c2ccccc12)C1CCC(=O)N(CCc2cccc(F)c2)C1 (stereo unspecified)	0.0	-4.9	11.8	4.1	-2.3	-6.3
COc1ccc(OC)c(CN2CCN(S(=O)(=O)c3ccccc3)CC2)c1	0.5	-6.8	13.1	8.0	-0.9	1.5
